Laboratory results reported in PubChem BioAssay (Tox21).
Several values for one entry are separate records, joined by “and”; a condition that tells them apart may be missing. Identical values can stand only once. Records with an inconclusive call do not appear. A call without a number means that no potency is given here. More than one record can exist for a structure, and the calls need not agree. Activity calls are given as the source filed them. Unless noted, calls come from the whole dose curve; as a rule, active = well fitted curve in the direction sought with a large enough effect in the repeat runs; inconclusive = weak or mixed curves; inactive = no such curve, though single readings can be large; an effect the other way counts as inactive or inconclusive.

Experiments:
[1] = qHTS assay to identify small molecule agonists of the RXR signaling pathway - cell viability counter screen (AID 1159529);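 note: HEK 293T cells carrying an RXR-alpha UAS beta-lactamase reporter; nearly all actives have a fitted effect of over 50% in size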
In short: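 HEK 293T RXRa-bla cells, 2% CS-FBS; 5 h settle; cpd 16 h 37 C, 5% CO2; CellTiter-Glo 30 min RT, luminescence. Tetraoctyl ammonium bromide as positive control.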

[2] = qHTS assay to identify small molecule antagonists of the retinoid acid receptor (RAR) signaling pathway - cell viability counter screen (AID 1159551); note: nearly all actives have a fitted effect of over 35% in size
In short: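 Viability of C3RL4 cells is quantified from ATP by luminescence after 6 h treatment at 37 C with compounds and 1 uM retinol.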

[3] = qHTS assay to identify small molecule antagonists of the retinoic acid receptor (RAR) signaling pathway (AID 1159552; note: nearly all actives have a fitted effect of over 50% in size)
In short: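 Cells of the C3RL4 line were seeded, incubated overnight, then dosed with compounds in DMSO followed immediately by retinol (1 uM final). Six hours later luciferase detection reagent went in; signal was measured after 30 min at RT.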

[4] = qHTS assay to identify small molecule agonists of the retinoic acid receptor (RAR) signaling pathway (AID 1159553); details: C3RL4 RARE luciferase reporter, agonist, 6 h; note: potency is the fitted concentration of half-maximal effect
In short: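 Compounds dissolved in DMSO were pinned onto C3RL4 cells seeded the previous day, and plates were held 6 hr at 37 C. RARE-driven luciferase output was then read by luminescence.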

[5] = qHTS assay to identify small molecule antagonists of the estrogen related receptor (ERR) signaling pathway from Tox21 library - cell viability counter screen (AID 1224834); note: nearly all actives have a fitted effect of over 30% in size; note: potency is the fitted concentration of half-maximal effect
In short: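 In this quantitative HTS format, ERR cells receive compounds in DMSO and are incubated for 17.5 h at 37 C. Live-cell protease activity is then detected with CellTiter-Fluor.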

[6] = molecular target: Luciferin 4-monooxygenase (Photinus pyralis) (UniProt P08659); test: qHTS assay to identify small molecule inhibitors of firefly luciferase (AID 1224835); note: nearly all actives have a fitted effect of over 25% in size; note: potency is the fitted concentration of half-maximal effect
Sequence of Luciferin 4-monooxygenase (Photinus pyralis) (P08659 whole entry, looked up): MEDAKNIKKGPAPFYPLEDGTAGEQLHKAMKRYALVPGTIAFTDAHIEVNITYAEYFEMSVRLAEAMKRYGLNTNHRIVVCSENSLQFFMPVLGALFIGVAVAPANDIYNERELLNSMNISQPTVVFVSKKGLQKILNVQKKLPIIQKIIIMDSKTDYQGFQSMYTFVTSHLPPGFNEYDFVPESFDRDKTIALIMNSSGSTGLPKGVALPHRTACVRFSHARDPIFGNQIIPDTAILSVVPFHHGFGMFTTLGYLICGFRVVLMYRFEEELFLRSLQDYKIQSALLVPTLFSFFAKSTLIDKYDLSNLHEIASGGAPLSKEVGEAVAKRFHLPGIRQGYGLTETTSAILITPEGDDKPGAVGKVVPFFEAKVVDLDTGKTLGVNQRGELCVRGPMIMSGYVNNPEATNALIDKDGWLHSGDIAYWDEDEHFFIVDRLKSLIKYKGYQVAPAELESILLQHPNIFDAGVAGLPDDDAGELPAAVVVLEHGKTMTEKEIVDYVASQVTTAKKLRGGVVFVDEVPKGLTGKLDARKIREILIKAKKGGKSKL
In short: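 Biochemical qHTS: compounds run as interplate titrations against purified firefly enzyme, with D-luciferin and ATP each at its KM concentration. Light output recorded by CCD imaging.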

[7] = qHTS assay to identify small molecule agonists of the constitutive androstane receptor (CAR) signaling pathway - cell viability counter screen (AID 1224836); note: nearly all actives have a fitted effect of over 45% in size
In short: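 HepG2-CYP2B6-hCAR, 2500 cells/well, 4 h pre-incubation; cpd 15 conc + PK11195 0.75 uM final; 23 h, 37 C/5% CO2; CellTiter-Fluor, fluorescence.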

[8] = qHTS assay to identify small molecule antagonists of the constitutive androstane receptor (CAR) signaling pathway - cell viability counter screen (AID 1224837); note: nearly all actives have a fitted effect of over 45% in size
In short: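 In quantitative HTS format, compounds at 15 concentrations were applied to HepG2 cells double-transfected with hCAR and CYP2B6-2.2kb under 50 nM CITCO stimulation; live-cell protease activity was read after 23 hr via CellTiter-Fluor.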

[9] = qHTS assay to identify small molecule antagonists of the estrogen related receptor signaling pathway with the pleiotropic PPARgamma coactivator (PGC) from Tox21 10K library - cell viability counter screen (AID 1224840; active = well fitted cell-killing curve with a large enough effect in the repeat runs, not every such curve was filed as active; note: nearly all actives have a fitted effect of over 40% in size; note: potency is the fitted concentration of half-maximal effect)
In short: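 Viability counter screen, PGC/ERR cells: 17.5 h compound exposure at 37 C, CellTiter-Fluor fluorescence endpoint.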

[10] = molecular target: Nuclear receptor subfamily 1 group I member 3 (Homo sapiens) (UniProt Q14994); test: qHTS assay to identify small molecule antagonists of the constitutive androstane receptor (CAR) signaling pathway (AID 1224838); note: nearly all actives have a fitted effect of over 40% in size
Sequence of Nuclear receptor subfamily 1 group I member 3 (Homo sapiens) (Q14994 whole entry, looked up): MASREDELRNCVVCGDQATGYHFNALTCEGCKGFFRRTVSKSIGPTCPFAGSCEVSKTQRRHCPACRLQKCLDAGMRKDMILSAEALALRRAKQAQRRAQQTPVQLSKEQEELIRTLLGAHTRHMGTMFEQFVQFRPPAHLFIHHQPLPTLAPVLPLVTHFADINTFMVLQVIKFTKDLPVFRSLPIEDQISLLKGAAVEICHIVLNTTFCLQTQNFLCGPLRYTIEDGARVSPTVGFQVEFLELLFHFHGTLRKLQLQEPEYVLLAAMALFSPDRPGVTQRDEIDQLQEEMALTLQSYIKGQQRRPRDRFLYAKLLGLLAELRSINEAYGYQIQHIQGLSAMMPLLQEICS
In short: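 CITCO-stimulated (50 nM final) HepG2 cells stably transfected with hCAR and CYP2B6-2.2kb luciferase were exposed to compounds at 15 concentrations for 24 h at 37 C/5% CO2. A luciferase reagent was added and luminescence recorded after 30 min.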

[11] = molecular target: Thyrotropin receptor (Homo sapiens) (UniProt P16473); test: qHTS assay to identify small molecule agonists of the thyroid stimulating hormone receptor (TSHR) signaling pathway (AID 1224843; calls by dose curve; note: nearly all actives have a fitted effect of over 45% in size)
Sequence of Thyrotropin receptor (Homo sapiens) (P16473 whole entry, looked up): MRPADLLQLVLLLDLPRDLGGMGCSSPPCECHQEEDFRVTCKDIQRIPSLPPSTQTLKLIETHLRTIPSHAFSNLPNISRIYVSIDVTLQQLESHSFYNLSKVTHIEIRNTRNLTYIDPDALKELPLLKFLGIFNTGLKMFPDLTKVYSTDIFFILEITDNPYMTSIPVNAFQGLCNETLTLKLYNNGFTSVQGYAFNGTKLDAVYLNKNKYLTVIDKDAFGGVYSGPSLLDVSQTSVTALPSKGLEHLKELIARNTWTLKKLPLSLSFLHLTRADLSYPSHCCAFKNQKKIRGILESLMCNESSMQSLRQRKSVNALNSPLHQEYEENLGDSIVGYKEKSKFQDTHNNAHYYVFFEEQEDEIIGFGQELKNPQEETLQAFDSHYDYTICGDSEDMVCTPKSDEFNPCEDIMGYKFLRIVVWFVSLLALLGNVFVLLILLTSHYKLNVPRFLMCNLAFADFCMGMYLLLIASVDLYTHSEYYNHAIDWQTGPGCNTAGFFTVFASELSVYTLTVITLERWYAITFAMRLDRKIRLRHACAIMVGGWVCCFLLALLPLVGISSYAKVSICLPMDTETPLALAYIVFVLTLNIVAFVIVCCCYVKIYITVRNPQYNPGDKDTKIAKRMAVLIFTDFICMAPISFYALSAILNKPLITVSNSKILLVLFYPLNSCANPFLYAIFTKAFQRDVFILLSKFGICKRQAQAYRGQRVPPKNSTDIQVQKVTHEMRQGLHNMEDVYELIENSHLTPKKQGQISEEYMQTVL
In short: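 HEK293/TSHR, 800 cells/well; cpd 30 min RT; add cAMP-d2 + anti-cAMP-cryptate, 1 h RT; fluorescence read on plate reader. 15-pt titration, n=3.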

[12] = qHTS assay to identify small molecule antagonists of the estrogen related receptor signaling pathway with the pleiotropic PPARgamma coactivator (PGC) from Tox21 10K library (AID 1224841; call rule not given here; note: actives are mostly falling curves and most rising ones were filed inactive; nearly all actives have a fitted effect of over 50% in size)
In short: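 In the PGC/ERR line, DMSO solutions of test chemicals are pin-delivered to 2,000 cells/well six hours after dispensing. Following eighteen hours' incubation, One-Glo reagent is added and luminescence recorded.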

[13] = qHTS assay to identify small molecule agonists of the estrogen related receptor signaling pathway with the pleiotropic PPARgamma coactivator (PGC) from Tox21 10K library (AID 1224842); note: nearly all actives have a fitted effect of over 15% in size
In short: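 PGC/ERR reporter cell line, 2,000 cells per well, incubated 6 h at 37 C before 23 nL compound in DMSO was added. After 18 h at 37 C, One-Glo luminescence read following 30 min at room temperature.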

[14] = molecular target: Nuclear receptor subfamily 1 group I member 3 (Homo sapiens) (UniProt Q14994); test: qHTS assay to identify small molecule agonists of the constitutive androstane receptor (CAR) signaling pathway (AID 1224839);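 note: HepG2 cells stably carrying human CAR and a CYP2B6 luciferase reporter; nearly all actives have a fitted effect of over 15% in size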
In short: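 HepG2-CYP2B6-hCAR cells, 2500/well, 4 h pre-incubation; compounds 15 conc.; PK11195 0.75 uM final; 24 h, 37 C/5% CO2; ONE-Glo luciferase read.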

[15] = qHTS assay to identify small molecule antagonists of the estrogen related receptor signaling pathway with the pleiotropic PPARgamma coactivator (PGC) cell viability counter screen (AID 1224822)
In short: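 Viable cell signal (CellTiter-Fluor, 30 min, 37 C/5% CO2) was measured in PGC/ERR cells after a 17.5 h compound incubation.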

[16] = activation: at 73.3 µM (top of the series) unless noted

Compound	Potency [1]	Potency [2]	Potency [3]	activation [4, 16]	activation ([4]; at 73.3 µM (top of the series))	Potency [5]	Potency [6]	Potency [7]	Potency [8]	Potency [9]	Potency [4, 16]	Potency [10]	Potency [11]	activity change, negative = cytotoxicity [1]	activity change, negative = inhibition [6]	Potency [12]	Potency [13]	Potency [14]	Potency [15]
CN1CCCC1=O	inactive	inactive	inactive	-0.377% [at 94.8 µM] (active)	0.131% (inactive)	inactive	inactive	inactive	inactive	inactive	–	–	–	–	–	–	–	–	–
CC(=O)c1nccs1	inactive	inactive	inactive	–	–	inactive	inactive	inactive	inactive	inactive	inactive	inactive	inactive	–	–	–	–	–	–
CCCCCCCCC(=O)O	inactive	inactive	inactive	–	–	inactive	inactive	inactive	inactive	inactive	inactive	inactive	inactive	–	–	–	–	–	–
CCCCCCCCCCCC(=O)N(C)CC(=O)O	–	inactive	inactive	–	–	inactive	77.2 µM (active)	inactive	–	–	inactive	–	inactive	3.37% [at 6.97 µM] (inactive)	1.62% [at 10.5 µM] (inactive)	–	–	–	–
O=Cc1ccc(CO)o1	inactive	inactive	inactive	–	–	inactive	inactive	inactive	inactive	inactive	inactive	inactive	inactive	–	–	inactive	inactive	–	–
O=C1CCCCCCCCCCC1	inactive	inactive	inactive	–	–	inactive	inactive	inactive	inactive	inactive	inactive	inactive	inactive	–	–	–	–	–	–
COc1ccc([C@@H]2CC(=O)c3c(O)cc(O[C@@H]4O[C@H](CO[C@@H]5O[C@@H](C)[C@H](O)[C@@H](O)[C@H]5O)[C@@H](O)[C@H](O)[C@H]4O)cc3O2)cc1OC	inactive	inactive	inactive	–	–	inactive	–	inactive	inactive	inactive	inactive	inactive	inactive	–	–	–	–	–	–
CC(=O)OCc1ccc2c(c1)OCO2	inactive	inactive	–	–	–	inactive	inactive	inactive	inactive	–	–	inactive	inactive	–	–	inactive	inactive	–	–
COC(=O)OC	inactive	inactive	–	–	–	inactive	–	inactive	inactive	inactive	–	inactive	inactive	–	–	inactive	inactive	inactive	–
O=c1c(O)c(-c2ccc(O)c(O)c2)oc2cc(O)cc(O)c12	inactive	inactive	–	–	–	43.6 µM (active) and 27.3 µM (active) and inactive	35.9 µM (active) [middle of 4 runs]	inactive	–	inactive and 24.3 µM (active)	61.2 µM (active)	inactive	inactive	–	–	–	–	–	inactive
OCC(CO)(CO)CO	inactive	inactive	inactive	–	–	inactive	inactive	inactive	–	–	inactive	inactive	inactive	–	–	–	–	inactive	–
CC(COCC(C)OC(=O)c1ccccc1)OC(=O)c1ccccc1 (configuration not stated)	inactive	inactive	inactive	–	–	inactive	inactive	inactive	–	inactive	inactive	inactive	–	–	–	inactive	inactive	–	–
